Laboratory results as given in PubChem BioAssay (NCATS).
Records with an inconclusive call do not appear. The source made the active and inactive calls. Unless noted, calls follow the shape of the dose curve; as a rule, active = well fitted curve in the direction sought with a large enough effect; inconclusive = small, poorly fitted or top-dose-only effect, or another doubt; inactive = no such curve, though single readings can be large; an effect the other way counts as inactive or inconclusive.

Experiments:
[1] = target: Estrogen receptor (Homo sapiens) (UniProt P03372); assay: qHTS assay for small molecule antagonists of estrogen receptor alpha signaling (AID 588513; active = well fitted curve in the direction sought with a large enough effect in the signal ratio, with a control signal flat, not every such curve was filed as active; the % refers to the signal ratio; also: % is scaled to controls: 0 for no effect and ±100 for the full control effect)
Chain of Estrogen receptor (Homo sapiens) (P03372 whole entry, looked up): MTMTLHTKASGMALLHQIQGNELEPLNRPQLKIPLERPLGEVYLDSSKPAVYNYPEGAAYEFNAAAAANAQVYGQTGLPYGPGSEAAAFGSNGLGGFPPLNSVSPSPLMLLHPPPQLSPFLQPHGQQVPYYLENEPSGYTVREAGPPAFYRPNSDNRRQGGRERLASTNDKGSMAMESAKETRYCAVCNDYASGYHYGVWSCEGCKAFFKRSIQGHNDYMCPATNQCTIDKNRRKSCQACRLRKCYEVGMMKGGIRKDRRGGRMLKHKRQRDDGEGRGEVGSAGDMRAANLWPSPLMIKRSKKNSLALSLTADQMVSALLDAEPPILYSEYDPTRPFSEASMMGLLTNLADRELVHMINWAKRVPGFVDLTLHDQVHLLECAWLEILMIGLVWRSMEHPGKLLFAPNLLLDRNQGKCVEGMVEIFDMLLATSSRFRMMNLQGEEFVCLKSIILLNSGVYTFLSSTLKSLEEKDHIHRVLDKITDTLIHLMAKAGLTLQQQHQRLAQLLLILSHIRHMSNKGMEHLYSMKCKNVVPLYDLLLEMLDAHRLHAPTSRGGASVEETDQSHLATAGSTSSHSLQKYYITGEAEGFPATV
Outline: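 Cells were plated at 5000/well and incubated 4 h at 37 C. Compounds were added as 1:2 dilution series, duplicates. 17-beta-estradiol (0.5nM final) was added for 18 h before CCF4 detection.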

[2] = target: Estrogen receptor (Homo sapiens) (UniProt P03372); assay: qHTS assay for small molecule agonists of estrogen receptor alpha signaling (AID 588514; calls by dose curve;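 also: 0% = vehicle only and 100% = reference agonist; nearly all actives have a fitted effect of over 70% in size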)
Outline: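 ER-alpha-UAS-bla GripTite HEK293 cells, 5000/well in 2% charcoal/dextran-stripped FBS medium, treated with compound titrations 18 h at 37 C. CCF4 beta-lactamase read by fluorescence after 2 h RT; normalised to 20 nM 17-beta-estradiol (100%) and DMSO (0%), Hill fit for EC50 and efficacy.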

[3] = qHTS assay for small molecule antagonists of peroxisome proliferator-activated receptor delta signaling (AID 588535); details: HEK293T PPARd-UAS-bla, beta-lactamase FRET ratio, 18 h; 460 nm channel;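 also: cells co-treated with a PPAR-delta agonist as stimulator during compound exposure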
Outline: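 HEK293T PPAR-delta-UAS-bla cells, 4000/well, 2% charcoal/dextran FBS; 5 h 37 C; cpd titration; 18 h 37 C; CCF4 2 h RT; FI 460/530 nm; Hill fit → IC50, efficacy.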

[4] = target: Peroxisome proliferator-activated receptor gamma (Homo sapiens) (UniProt P37231); assay: qHTS assay for small molecule agonists of peroxisome proliferator-activated receptor gamma signaling (AID 588536; active = well fitted curve in the direction sought with a large enough effect in the signal ratio, with a control signal flat, not every such curve was filed as active; the % refers to the signal ratio;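 also: 0% = DMSO basal wells and 100% = rosiglitazone at 2 µM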)
Chain of Peroxisome proliferator-activated receptor gamma (Homo sapiens) (P37231 whole entry, looked up): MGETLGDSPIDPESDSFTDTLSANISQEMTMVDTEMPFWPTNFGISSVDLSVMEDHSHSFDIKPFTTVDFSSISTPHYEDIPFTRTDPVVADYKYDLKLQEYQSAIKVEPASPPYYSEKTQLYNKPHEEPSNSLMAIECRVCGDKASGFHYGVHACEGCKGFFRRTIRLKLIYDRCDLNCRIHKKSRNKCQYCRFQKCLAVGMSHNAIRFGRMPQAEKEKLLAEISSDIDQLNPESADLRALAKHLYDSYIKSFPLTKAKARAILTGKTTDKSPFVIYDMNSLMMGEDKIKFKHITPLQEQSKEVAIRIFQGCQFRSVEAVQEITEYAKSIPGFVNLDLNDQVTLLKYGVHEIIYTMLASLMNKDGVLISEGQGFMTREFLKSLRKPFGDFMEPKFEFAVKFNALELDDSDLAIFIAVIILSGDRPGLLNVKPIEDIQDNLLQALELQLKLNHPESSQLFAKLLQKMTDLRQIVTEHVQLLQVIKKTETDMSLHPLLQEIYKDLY
Outline: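 GeneBLAzer PPAR-gamma-UAS-bla HEK293 cells in 1% charcoal/dextran-treated FBS medium were treated 16 h at 37 C with compounds. Beta-lactamase activity was read by CCF4 ratio (460/530 nm). Response was normalized to 2 uM rosiglitazone (100%) and DMSO, then Hill-fitted for EC50 and efficacy.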

[5] = target: Vitamin D3 receptor (Homo sapiens) (UniProt P11473); assay: qHTS assay for small molecule agonists of vitamin D receptor signaling (AID 588543; calls by dose curve;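 also: 0% = DMSO basal and 100% = reference agonist control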)
Chain of Vitamin D3 receptor (Homo sapiens) (P11473 whole entry, looked up): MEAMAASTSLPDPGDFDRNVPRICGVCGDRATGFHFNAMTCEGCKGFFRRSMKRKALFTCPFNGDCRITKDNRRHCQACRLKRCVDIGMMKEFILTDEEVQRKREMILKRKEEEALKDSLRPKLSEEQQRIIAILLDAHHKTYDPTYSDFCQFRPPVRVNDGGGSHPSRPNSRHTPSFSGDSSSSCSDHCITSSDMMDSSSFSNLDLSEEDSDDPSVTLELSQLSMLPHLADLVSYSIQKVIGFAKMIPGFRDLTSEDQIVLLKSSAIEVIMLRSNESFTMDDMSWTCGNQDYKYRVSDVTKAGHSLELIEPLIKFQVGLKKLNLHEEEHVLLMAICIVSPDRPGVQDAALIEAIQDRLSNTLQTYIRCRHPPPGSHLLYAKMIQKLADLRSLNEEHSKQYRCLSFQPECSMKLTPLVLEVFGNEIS
Outline: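 qHTS in agonist mode: compound titrations stimulate a VDR-driven β-lactamase reporter in HEK293T cells over 16 h at 37 °C. Response normalized to 50 nM 1α,25-dihydroxyvitamin D3 = 100%, DMSO = 0%; Hill fitting gives EC50 and maximal response.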

[6] = qHTS assay for small molecule agonists of retinoid X receptor alpha signaling (AID 588544; calls by dose curve;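 as to activation: 0% = DMSO basal wells and 100% = reference agonist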); details: HEK293T RXRa-UAS-bla, beta-lactamase reporter, 18 h; 530 nm emission
[7] = target: Retinoic acid receptor RXR-alpha (Homo sapiens) (UniProt P19793); assay: as above
Chain of Retinoic acid receptor RXR-alpha (Homo sapiens) (P19793 whole entry, looked up): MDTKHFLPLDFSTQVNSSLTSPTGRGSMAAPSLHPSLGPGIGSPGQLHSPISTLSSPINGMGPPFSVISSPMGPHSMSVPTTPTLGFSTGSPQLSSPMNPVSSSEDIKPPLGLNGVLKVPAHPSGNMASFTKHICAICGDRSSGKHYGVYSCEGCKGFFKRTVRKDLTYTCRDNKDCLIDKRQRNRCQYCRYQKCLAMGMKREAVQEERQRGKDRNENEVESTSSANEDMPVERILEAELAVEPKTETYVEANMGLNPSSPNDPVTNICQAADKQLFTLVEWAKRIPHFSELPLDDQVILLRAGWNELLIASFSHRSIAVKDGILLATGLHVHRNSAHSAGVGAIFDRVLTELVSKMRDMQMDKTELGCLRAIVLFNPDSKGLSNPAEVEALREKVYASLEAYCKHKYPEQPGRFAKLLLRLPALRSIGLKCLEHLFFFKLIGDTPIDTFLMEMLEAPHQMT

[8] = target: Thyroid hormone receptor beta (Homo sapiens) (UniProt P10828); assay: qHTS assay for small molecule agonists of thyroid hormone receptor beta signaling (AID 588545; calls by dose curve)
Chain of Thyroid hormone receptor beta (Homo sapiens) (P10828 whole entry, looked up): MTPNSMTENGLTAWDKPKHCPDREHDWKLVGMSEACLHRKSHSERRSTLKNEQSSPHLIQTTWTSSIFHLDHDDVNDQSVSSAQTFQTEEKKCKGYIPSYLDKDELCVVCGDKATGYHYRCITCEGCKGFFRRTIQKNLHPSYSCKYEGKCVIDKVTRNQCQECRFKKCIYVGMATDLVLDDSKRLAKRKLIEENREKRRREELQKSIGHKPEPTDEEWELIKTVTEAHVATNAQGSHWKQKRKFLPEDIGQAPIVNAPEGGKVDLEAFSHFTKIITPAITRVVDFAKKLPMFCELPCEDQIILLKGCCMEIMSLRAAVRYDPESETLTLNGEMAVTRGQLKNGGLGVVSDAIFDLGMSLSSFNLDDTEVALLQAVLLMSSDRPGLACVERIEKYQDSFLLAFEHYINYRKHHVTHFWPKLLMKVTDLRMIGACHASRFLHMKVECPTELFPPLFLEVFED
Outline: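 Agonist-mode beta-lactamase reporter assay, HEK 293 cells, 2% charcoal/dextran FBS; cells plated 4 hrs, compound 18 hrs at 37 C, CCF4 2 hrs RT. Normalized to 10 nM T3 (100%) and DMSO (0%); Hill fit gives EC50, efficacy.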

[9] = qHTS assay for small molecule antagonists of retinoid X receptor alpha signaling (AID 588546; active = well fitted inhibition curve with a large enough effect in the signal ratio, with a control signal flat, not every such curve was filed as active; the % refers to the signal ratio;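 also: cells stimulated with 9-cis-retinoic acid as agonist; % is scaled to controls: 0 for no effect and ±100 for the full control effect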); details: HEK293T RXRa-UAS-bla, beta-lactamase ratio, antagonist mode; measured here: W530 green channel, cytotoxicity proxy
Outline: (§1)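 Beta-lactamase reporter inhibition, read as CCF4 fluorescence ratio (ex 405, em 460/530 nm) after 2 h at RT. HEK293T UAS-bla cells, 2500/well, were stimulated with 9-cis-RA at 500 or 100 nM final alongside test compound for 18 h at 37 C.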

[10] = target: Thyroid hormone receptor beta (Homo sapiens) (UniProt P10828); assay: qHTS assay for small molecule antagonists of thyroid hormone receptor beta signaling (AID 588547; active = well fitted inhibition curve with a large enough effect in the signal ratio, with a control signal flat, not every such curve was filed as active; the % refers to the signal ratio;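 also: cells stimulated with 0.4 nM T3 agonist during compound exposure; series mostly up to about 77 µM; % is scaled to controls: 0 for no effect and ±100 for the full control effect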); details: TR-UAS-bla HEK293, beta-lactamase ratio, antagonist mode, 18 h
Outline: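 Inhibition of T3-driven (0.4nM final) beta-lactamase reporter activity was measured over 0.59 nM to 92 uM compound after 18 h at 37 C. The cells were GripTite HEK293 TR-UAS-bla in charcoal/dextran-stripped serum, with CCF4 ratio read-out and IC50 from Hill fits.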

[11] = qHTS assay for environmental chemicals that activate the Aryl hydrocarbon Receptor (AhR) signaling pathway (AID 651777); details: 1A2-DRE human hepatoma cells, luciferase, 24 h; activation: stronger effect = higher value; also: % of control where 0% means no effect; nearly all actives have a fitted effect of over 15% in size
Outline: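 Reporter gene assay: hepatoma cells with DRE/CYP1A2-luciferase, 24 hr compound incubation at 37 C, 5% CO2, luminescence after One-Glo (30 min, RT).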

[12] = target: Peroxisome proliferator-activated receptor alpha (Homo sapiens) (UniProt Q07869); assay: qHTS assay for small molecule agonists of the peroxisome proliferator-activated receptor alpha (PPARalpha) signaling pathway (AID 651778); details: PathHunter PPARalpha complementation, chemiluminescence, 6 h; max response: stronger effect = higher value; also: % of control where 0% means no effect
Chain of Peroxisome proliferator-activated receptor alpha (Homo sapiens) (Q07869 whole entry, looked up): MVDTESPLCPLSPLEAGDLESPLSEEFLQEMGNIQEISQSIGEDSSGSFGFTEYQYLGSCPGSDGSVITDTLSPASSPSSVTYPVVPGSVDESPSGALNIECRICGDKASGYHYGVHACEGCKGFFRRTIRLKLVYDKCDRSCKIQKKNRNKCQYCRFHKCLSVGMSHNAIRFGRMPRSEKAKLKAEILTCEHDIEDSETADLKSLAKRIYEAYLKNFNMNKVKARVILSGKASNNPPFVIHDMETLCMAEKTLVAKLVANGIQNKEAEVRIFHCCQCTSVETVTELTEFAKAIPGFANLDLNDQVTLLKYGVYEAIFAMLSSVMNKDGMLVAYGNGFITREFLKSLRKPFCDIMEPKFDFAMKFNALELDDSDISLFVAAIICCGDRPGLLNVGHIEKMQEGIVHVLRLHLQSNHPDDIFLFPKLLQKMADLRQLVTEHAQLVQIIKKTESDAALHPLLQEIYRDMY
Outline: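 Chemiluminescence from complemented enzyme reported PPARalpha activation in cells after 6 hr of compound treatment at 37 C. The detection reagent was incubated for 60 min at room temperature, and compounds were scored as agonists.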

[13] = qHTS assay for small molecule agonists of the antioxidant response element (ARE) signaling pathway measured by Nrf2-dependant transcriptional activity (AID 720636; active = well fitted curve in the direction sought with a large enough effect in the repeat runs; an effect the other way counts as inactive or inconclusive;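 also: HepG2 cells with an ARE-driven luciferase reporter; % of control where 0% means no effect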)
Outline: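 Nrf2-dependent transcription is measured in ARE-luc HepG2 cells: compound is applied for 16 hr at 37 C after a 6 hr attachment period, and luciferase activity is quantified by luminescence using ONE-Glo.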

[14] = qHTS assay for small molecule agonists of the antioxidant response element (ARE) signaling pathway measured by Nrf2-dependant transcriptional activity - cell viability counter screen (AID 720653; active = well fitted curve in the direction sought with a large enough effect in the repeat runs; an effect the other way counts as inactive or inconclusive; also: % is scaled to controls: 0 for no effect and ±100 for the full control effect); details: ARE-bla HepG2 viability, CellTiter-Glo ATP luminescence, 16 h; max response: stronger effect = lower value
Outline: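 Cytotoxicity counter screen: intracellular ATP quantified by CellTiter-Glo luminescence in the same ARE-bla HepG2 plates, after 16 h compound exposure and a 2 h beta-lactamase substrate step.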

[15] = qHTS assay for cell viability of HEK293 cells (AID 743288); details: ATP luminescence (CellTiter-Glo), 18 h; max response: stronger effect = lower value; also: % is scaled to controls: 0 for no effect and ±100 for the full control effect; nearly all actives have a fitted effect of over 50% in size
Outline: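 The Tox21 protocol used parental HEK293 cells treated for 18 h at 37 C with compounds delivered by pintool; ATP-coupled luminescence after 30 min at room temperature gave viability.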

[16] = qHTS assay for cell viability of the p53RE-bla HCT-116 cell line (AID 743292); also: % is scaled to controls: 0 for no effect and ±100 for the full control effect; nearly all actives have a fitted effect of over 55% in size
Outline: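 ATP-based luminescence, 16 h compound exposure at 37 C, p53RE-bla HCT-116 cells at 4,000/well.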

[17] = target: Nuclear receptor subfamily 1 group I member 2 (Rattus norvegicus) (UniProt Q9R1A7); assay: qHTS assay for small molecule activators of the rat pregnane X receptor (rPXR) signaling pathway (AID 651751; call rule not given here; also: 0% is about no effect); details: rPXR reporter cells, luciferase (One-Glo), 24 h
Chain of Nuclear receptor subfamily 1 group I member 2 (Rattus norvegicus) (Q9R1A7 whole entry, looked up): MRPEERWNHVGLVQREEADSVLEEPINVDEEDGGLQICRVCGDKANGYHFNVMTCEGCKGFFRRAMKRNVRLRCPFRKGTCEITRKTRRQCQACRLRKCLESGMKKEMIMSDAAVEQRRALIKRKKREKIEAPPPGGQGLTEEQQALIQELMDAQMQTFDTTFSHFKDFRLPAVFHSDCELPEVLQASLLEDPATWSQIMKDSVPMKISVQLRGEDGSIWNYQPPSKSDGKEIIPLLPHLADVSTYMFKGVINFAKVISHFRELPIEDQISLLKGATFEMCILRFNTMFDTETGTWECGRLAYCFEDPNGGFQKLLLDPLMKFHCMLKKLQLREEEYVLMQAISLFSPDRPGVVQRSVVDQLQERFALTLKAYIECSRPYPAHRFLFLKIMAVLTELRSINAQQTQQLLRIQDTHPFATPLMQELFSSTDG

[18] = target: Retinoic acid receptor RXR-alpha (Homo sapiens) (UniProt P19793); assay: qHTS assay for small molecule antagonists of retinoid X receptor alpha signaling (AID 588546); details: HEK293T RXRa-UAS-bla, beta-lactamase ratio, antagonist mode;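 also: cells stimulated with 9-cis-retinoic acid as agonist; % is scaled to controls: 0 for no effect and ±100 for the full control effect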
Outline: as §1

[19] = qHTS assay for small molecule activators of the nuclear factor-kappa B (NF-kB) signaling pathway (AID 651749; active = well fitted activation curve with a large enough effect in the signal ratio; the % refers to the signal ratio; also: series mostly up to about 77 µM; % of control where 0% means no effect); details: NF-kB-bla ME-180 cells, beta-lactamase FRET ratio, 16 h; activation: stronger effect = higher value
Outline: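 Readout: beta-lactamase reporter driven by an NF-kB response element, detected fluorescently as loss of FRET. Cells were the ME-180 line, treated 16 hr at 37C with pin-transferred compound.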

[20] = qHTS assay for small molecule activators of the human pregnane X receptor (PXR) signaling pathway (AID 720659; call rule not given here; also: 0% is about no effect)

SMILES | Potency [1] | Potency [2] | max response [3] [%] | outcome [4] | outcome [5] | max response [6] [%] | Potency [7] | Potency [8] | max response [9] [%] | activity change % (negative = inhibition) [10] | activation [11] | max response [12] | Potency [13] | max response [14] | max response [15] | Potency [16] | max response [17] | max response [18] | activation [19] | outcome [20]
CC(=O)/C=C/C1C(C)=CCCC1(C)C (stereo unspecified) | inactive | inactive | -18.3 | inactive | inactive | 0.774 | inactive | inactive | 1.01 | 5.94% (inactive) | 0.579% (inactive) | -0.682% (inactive) | inactive | 1.13% (inactive) | -13.5% (inactive) | inactive | 8.79% (inactive) |  |  | 
O=C(OCCOCCOC(=O)c1ccccc1)c1ccccc1 | inactive | inactive | 59.9 | inactive | inactive | -16.7 | inactive | inactive | -7.11 | 0.94% (inactive) | 1.92% (inactive) | -0.375% (inactive) | inactive | -6.77% (inactive) | -9.08% (inactive) | inactive | 2.6% (inactive) | 4.89% (inactive) | 0.298% (inactive) | inactive
O=[N+]([O-])c1ccc2c(c1)Cc1ccccc1-2 | inactive | inactive | 11.1 |  |  | -11.5 | inactive | inactive | -2.02 | -0.921% (inactive) | 0.842% (inactive) | -0.719% (inactive) |  | -13.8% (inactive) | -16.4% (inactive) | inactive | 5.85% (inactive) | -11.9% (inactive) | -1.58% (inactive) | inactive
CCCCCCCCCCCO | inactive | inactive | -7.63 | inactive | inactive | -10.8 | inactive | inactive |  | 9.58% (inactive) | -0.0375% (inactive) | 1.65% (inactive) | inactive | 3.39% (inactive) | 4.45% (inactive) | inactive | 2% (inactive) |  | 0.0542% (inactive) | 
CC(C)CCCCCOC(=O)CS | inactive | inactive |  | inactive |  | -0.354 | inactive | inactive | -2.29 | -8.58% (inactive) | -0.874% (inactive) | 0.461% (inactive) | inactive | -0.966% (inactive) | -8.32% (inactive) | inactive | -1.37% (inactive) | -5.77% (inactive) | 3.32% (inactive) | inactive
C=CCCCCCCCCC=O | inactive | inactive | 14.1 | inactive | inactive | -12 | inactive | inactive | -4.83 | 19.2% (inactive) | 0.287% (inactive) | -1.39% (inactive) | inactive | 3.17% (inactive) | -14% (inactive) | inactive | -2.8% (inactive) |  | -0.972% (inactive) | inactive
OCCOCCOCCOCCO | inactive | inactive | -5.22 |  | inactive | 4.51 | inactive | inactive | -7.24 |  | 2.06% (inactive) | -1.11% (inactive) |  | 2.46% (inactive) | -2.22% (inactive) | inactive |  | -5.67% (inactive) | -0.834% (inactive) | 
OCC(CO)(CO)COCC(CO)(CO)CO | inactive | inactive |  | inactive | inactive | -6.03 | inactive | inactive | -4.98 | -4.48% (inactive) | 3.82% (inactive) | 0.242% (inactive) | inactive | 3.18% (inactive) | -12.4% (inactive) | inactive | 3.21% (inactive) | -11.8% (inactive) | -2.64% (inactive) | 
